AGP1 TOR yeast – modulators of AGP1-GFP expression in yeast TOR pathway, primary screen, cell-based, multiplex flow cytometry, S. cerevisiae, MLPCN library; 3 h; GFP as percent of DMSO wells; GFP response vs DMSO, % at 10 µM; 0.02% of 320,000 active; AID 2066, 2009;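 active = GFP response relative to DMSO above a set limit, near screen average plus 3 SD, cut at about 150% in these data; inconclusive = fewer than 70 cells counted for the yeast strain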;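 note: median GFP channel fluorescence of the gated AGP1 strain per well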
RPL19A TOR yeast – RPL19A-GFP expression modulators in yeast, primary screen, cell-based, S. cerevisiae, multiplex flow cytometry, MLPCN | AID 2025, 2009 | S. cerevisiae RPL19A-GFP strain, 3 h; hits give low values | percent response vs DMSO, % at 10 µM | 0.3% of 330,000 active;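 active = percent response vs DMSO below 50%; inconclusive = fewer than 70 events counted for the yeast strain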;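 note: median channel GFP fluorescence of the barcoded RPL19A-GFP strain; ratio of sample median GFP to plate DMSO average so 100% = DMSO; lower means less RPL19A-GFP as with rapamycin TOR inhibition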
CIT2-GFP yeast – modulators of CIT2-GFP expression in yeast, primary screen, S. cerevisiae, GFP fusion, multiplex flow cytometry, MLPCN library | S. cerevisiae CIT2-GFP strain, 3 h; 100 means same as DMSO wells | GFP response vs DMSO, % at 10 µM | 0.065% of 320,000 active | AID 2029, 2009;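 active = GFP response relative to DMSO above a set limit, near the screen mean plus 3 SD, cut at about 150% in these data; inconclusive = Fewer than 70 cells measured for a yeast strain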;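 note: ratio of well median GFP fluorescence to mean of DMSO wells on the plate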
MEP2-GFP yeast – modulators of MEP2-GFP levels in yeast, primary screen, S. cerevisiae, multiplex flow cytometry, MLPCN library | S. cerevisiae MEP2-GFP strain, 3 h; 100% = DMSO control level | GFP response vs DMSO, % at 10 µM | 0.51% of 330,000 active | AID 2016, 2009;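 active = GFP response versus DMSO above a set limit, roughly screen mean plus 3 SD, cut at about 180% in these data; inconclusive = fewer than 70 cells counted for a yeast strain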;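 note: median GFP fluorescence of the barcode-gated MEP2-GFP cells per well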
LAP4 TOR yeast – modulators of LAP4-GFP expression in yeast, primary screen, S. cerevisiae, multiplex flow cytometry, MLPCN library. AID 2023, 2009. GFP response vs DMSO, % at 10 µM. 0.34% of 320,000 active. 3 h; median GFP as percent of DMSO wells;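 active = GFP response vs DMSO above a set limit, about the screen mean plus 3 SD, cut at about 150% in these data; inconclusive = under 70 cell events counted for the yeast strain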
Numbers without * were called inactive; u = inconclusive; x = no result shown; [ ] = remark or other dose. A selection: hits, their analogues and other compounds. The true share with any hit is near 0.93%.

SMILES	AGP1 TOR yeast	RPL19A TOR yeast	CIT2-GFP yeast	MEP2-GFP yeast	LAP4 TOR yeast
CC(OC(=O)c1ccco1)C(=O)Nc1ncc(Cl)cc1Cl (centres undefined)	93	98	88	92	104
Cc1cccn2c(=O)c3cc(C(=O)NCc4ccco4)c(=N)n(C4CCCC4)c3nc12	30	100	u	112	93
Cc1ccc(CN(C)C(=O)C2CCC(=O)N(CC3CCCCC3)C2)o1 (centres undefined)	93	100	93	96	93
Cn1cccc1C(=O)C(=O)Nc1ccc(F)c(F)c1	u	47*[may fluoresce violet]	u	93	125
Cc1ccc(/C=C2\C(=O)ON=C2c2ccccc2)o1	71	96	60	102	105
O=[N+]([O-])c1ncccc1OCc1ccc(-c2ccccc2)cc1	99	104	156*	156	132
COC(=O)c1cc(S(=O)(=O)Nc2nn(C)c3ccccc23)oc1C	130	89	109	115	156*
O=C(/C=C/c1ccccc1)NC(=S)NNC(=O)c1ccco1	96	93	110	105	126
CC(=O)Oc1ccc2c(=O)oc(-c3ccccc3)nc2c1	u	44*[may fluoresce violet]	u	190*[may fluoresce violet]	76
O=C(COc1ccc2c3c(c(=O)oc2c1)CCC3)NCc1cccnc1	70	95	95	98	91
CN(C)CCNC(=O)Nc1ccc(Cl)c(Cl)c1	110	101	98	108	104
COc1ccc(C2CC(c3cccs3)=NN2c2ccc(C=O)cc2)cc1 (centres undefined)	u	23*[may fluoresce violet]	u	142	73
CC1CCC(NC(=O)CN2C(=O)c3cccnc3Oc3ccc(Cl)cc32)CC1 (centres undefined)	91	96	91	93	89
O=Nc1[nH]c(=O)c(/C=C(\O)c2ccccc2)nc1NO	98	108	102	110	91
Cn1c(N)c(C(=O)COC(=O)c2cccs2)c(=O)n(C)c1=O	u	64	u	273*[may fluoresce violet]	60
O=C(CCNC(=O)c1ccc(Br)cc1)NNC(=O)c1ccccc1	101	101	108	109	93
C#CCOCCOCCOCCNc1nc(N2CCN(C(=O)C([C@@H](C)CC)n3cc(C(N)COC(=O)C(F)(F)F)nn3)CC2)nc(N2CCN(C(=O)[C@H](CCCCN)n3cc(C(N)[C@H](C)CC)nn3)CC2)n1 (some centres undefined)	93	97	102	94	107
Cc1ccc(C)c(Cn2c3ccccc3c3cnn(CC(=O)NCCCN4CCCCC4)c(=O)c32)c1	98	97	104	106	103
Cc1cc(N2CCN(Cc3cn(C)nc3-c3ccccc3F)CC2)cc(C)n1	102	101	106	99	99
COC(=O)C(CC(C)C)NC(=O)CSc1nc(-c2ccccc2)c(C#N)c(=O)[nH]1 (centres undefined)	u	45*[may fluoresce violet]	u	228*[may fluoresce violet]	80
COc1ccc(C(c2nnnn2CC2CCCO2)N2CCN(c3ccccc3)CC2)cc1 (centres undefined)	31	x	u	242*[may fluoresce violet]	93
Cc1ccccc1CC1CCN(CCCNC(=O)Nc2ccccc2)CC1	99	105	108	108	100
COCCCNC(=O)CC(NS(=O)(=O)c1ccc(Cl)cc1)c1ccco1 (centres undefined)	106	105	111	104	100
COc1ccc(NC(=O)CSCCc2ccccn2)cc1OC	104	97	104	99	107
Cc1nnc(SCc2ccc(F)cc2Cl)s1	u	19*[may fluoresce violet]	u	181*[may fluoresce violet]	88
SMILES	AGP1 TOR yeast	RPL19A TOR yeast	CIT2-GFP yeast	MEP2-GFP yeast	LAP4 TOR yeast
Cc1ccc(Cl)c2c1NC(=O)C2=O	96	96	95	96	91
CCCCn1c(=O)c2ccccc2n2c(=S)[nH]nc12	u	43*[may fluoresce violet]	u	236*[may fluoresce violet]	100
Nc1cccc2nc3ccccc3cc12	u	14*[may fluoresce violet]	u	u	u
O=C1c2cccc3c([N+](=O)[O-])ccc(c23)C(=O)N1c1nccs1	89	109	126	218*	149
O=C1CCCCC1c1cccc2ccccc12 (centres undefined)	16	85	u	177*[may fluoresce violet]	77
O=c1oc(-c2ccco2)nc2ccccc12	92	94	93	100	121
